Screening data (PubChem)
FMDV inh: blocks foot and mouth disease virus. FMDV antiviral cell-based qHTS. Potency, µM (series often up to 57.9 µM), hits mostly inhibitors. hit rate 1.2% among 410,000; calls by dose curve; tested in HEK293T cells; also: read-out not given here; nearly all actives have a fitted effect of over 45% in size
Shiga toxin inh: blocks Shiga toxin action in Vero cells; Vero cells, Shiga toxin protein synthesis inhibition reporter; inhibition, % at 38.7 µM; hit rate 9.2% among 290,000; AID 2315; in the data active = inhibition mostly above about 28%, no sharp cut-off; inactive = mostly below about 43%
Lassa entry inh: inhibitors of Lassa virus binding or cell entry; Lassa virus pseudotype entry inhibition, cell reporter; Potency, µM (top dose mostly 37.9 µM), actives largely listed as inhibitors; hit rate 1.2% among 300,000; AID 540256; calls by dose curve; tested in HEK293 cells; also: nearly all actives have a fitted effect of over 50% in size
CHX counter: counter-screen for Shiga toxin inhibitors: cycloheximide protein synthesis inhibition. cell reporter, cycloheximide protein synthesis inhibition counterscreen. max response, %. hit rate 12% among 300,000; in the data active = max response mostly above about 13%, no sharp cut-off; inactive = mostly below about 14%; also: read at 38.3 µM for the half of the compounds with a filed dose
MARV entry inh: blocks Marburg virus binding to or entry into cells; AID 540276; hit rate 1.8% among 300,000; Potency, µM (doses to about 37.8 µM), usual class: inhibitors; Marburg virus pseudotyped entry inhibition, cell reporter; calls by dose curve; tested in HEK293 cells
HCV inh: inhibitors of hepatitis C virus infection | Huh7.5.1 HCVcc-Cre infection, luciferase reporter, 44 h | Potency, µM (top dose mostly 41.8 µM), usual class: inhibitors | hit rate 3.4% among 340,000; active = well fitted inhibition curve with a large enough effect; inconclusive = small, poorly fitted or top-dose-only effect, or another doubt; inactive = no such curve, though single readings can be large or run the other way
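Infectious HCV cell culture screen: compound-treated cells (1,000/well, pre-plated 4 h) are infected with HCVcc-Cre at roughly 0.5 moi and grown 44 h. Infection is quantified by luciferase signal after 15 min substrate incubation at room temperature.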
Numbers stand for hits; - = inactive; ? = inconclusive; . = no result given; + = active, no number; [ ] = dose if it differs, or a comment. Sampled rows, rich in hits. Any-hit rate of the full collection: about 13%.

SMILES | FMDV inh | Shiga toxin inh | Lassa entry inh | CHX counter | MARV entry inh | HCV inh
COC(=O)c1ccccc1Sc1ncnc2onc(C)c12 | 28.2µM | - | - | - | ? | ?
O=C(Nc1ccc2c(c1)OCCO2)NC12CC3CC(CC(C3)C1)C2 | - | 107.9 | - | 49.2 | ? | -
COc1ccccc1Nc1ncnc2c1cnn2-c1cccc(C)c1 | - | 82.8 | - | 51.0 | - | ?
Cc1ccc(OCc2nnc(N)s2)cc1 | - | 27 | ? | 28 | ? | -
CN(Cc1cccnc1)Cc1cn[nH]c1-c1ccc(-c2ccccc2)cc1 | - | - | - | 6.6 | - | ?
O=C1NC(c2ccccc2)=C(c2nc3ccccc3s2)C(c2ccc(F)cc2)N1 (stereo unspecified) | 22.4µM | - | ? | - | 23.1µM | ?
COCc1cc(CN(C)C(=O)C2CCC(=O)N(Cc3cccc(OC)c3)C2)[nH]n1 (stereo unspecified) | - | - | . | - | . | -
COc1ccc2c(c1)CCc1cnc(-n3ncc(C(=O)NC4CCOC4)c3C3CC3)nc1-2 (stereo unspecified) | - | . | . | . | . | .
CC(=O)N1CCC(=NNC(=O)c2cccs2)CC1 | - | + | - | 55 | ? | -
O=C1c2ccccc2C(=O)N1CCc1nc(-c2ccccn2)no1 | - | 57.8 | - | 28.1 | ? | -
N#Cc1c(-c2ccc(Cl)cc2)ccnc1N1CCOCC1 | - | 45.9 | - | 25.8 | ? | -
COc1ccc(C(=O)NCC(c2cccnc2)N2CCN(c3ccccc3OC)CC2)cc1 (stereo unspecified) | ? | . | - | . | . | .
CCOc1ccc(CCNC(=O)COC(=O)CNS(=O)(=O)c2ccc(C)cc2)cc1OCC | - | . | - | . | - | -
CC(C)CC(NC(N)=O)C(=O)Nc1ccc(Cl)c(Cl)c1 (stereo unspecified) | - | - | . | - | ? | -
CCOC(=O)c1ccc(NC(=O)C2C3CCCCC32)cc1 (stereo unspecified) | - | 103 | ? | 43 | ? | ?
O=C(c1cc2cc(Cl)ccc2oc1=O)N1CCCCCCC1 | - | - | . | - | . | -
CC(C)[C@@H]1CN=C(N)N1C[C@@H]1CCCN1C[C@H](C)N1C[C@@H](Cc2ccccc2)N(CCc2ccc(Cl)c(Cl)c2)C1=N | - | . | . | . | . | 0.56µM
CCN(CC)CCCNC(=O)c1cc(-c2ccccc2)c(N2CCCCC2)s1 | ? | - | 15.8µM | - | ? | 6.31µM
O=C(Nc1nnc(-c2ccc3c(c2)CCCC3)o1)c1ccc(Cl)cc1Cl | - | - | . | - | . | -
O=S1(=O)CCN(Cc2ccc(Cl)c(C(F)(F)F)c2)CC1 | - | - | - | - | - | -
CC1CC(C)CN(Cc2nc(N)nc(Nc3ccccc3)n2)C1 (stereo unspecified) | - | - | - | - | - | -
O=C(Nc1ccccc1)Nc1ccc(Cl)c([N+](=O)[O-])c1 | - | 80.6 | ? | 37.3 | ? | 12.6µM
O=C(CSc1ncnc2ccccc12)c1cccs1 | - | - | ? | - | ? | -
Cc1c(C(=O)O)oc2ccc(S(=O)(=O)N3CCCC3)cc12 | - | - | . | - | . | -
CCc1nnc(NC(=O)c2cccnc2)s1 | - | - | - | - | - | -
SMILES | FMDV inh | Shiga toxin inh | Lassa entry inh | CHX counter | MARV entry inh | HCV inh
CC1CC(C)CN(CC(=O)c2cccs2)C1 (stereo unspecified) | - | - | - | - | - | -
COc1ccccc1-c1ccc(SCC(=O)NC2CCCC2)nn1 | - | . | - | . | - | -[8.37 µM]
COc1ccccc1C(=O)N1CCN(C(=O)[C@H]2O[C@@H](n3cnc4c(N)ncnc43)[C@H](O)[C@@H]2O)CC1 | - | . | . | . | . | .
CC(C)Cn1cnc2c1c(=O)n(C)c(=O)n2C | - | - | . | - | . | ?
COc1ccc(-c2cc3nc(C)cc(-c4ccc(OC)cc4)n3n2)cc1 | - | . | . | - | . | 10µM
Cc1cccc(N2CCN(C(=O)CCS(=O)(=O)c3ccc4c(c3)oc(=O)n4C)CC2)c1C | ? | - | ? | - | - | 11µM
CCOC(=O)c1ccc(NC(=S)NNC(=O)COC)cc1 | - | - | - | - | - | -
CCCOC(=O)c1ccc(NC(=O)CCC(=O)OCC)cc1 | - | 79 | - | 29 | ? | -
CCN(CC)S(=O)(=O)c1ccc(Cl)c(NC(=S)NC(=O)C2CCCC2)c1 | 20µM | . | . | . | . | 4µM
O=C(CSCc1ccc([N+](=O)[O-])cc1)NN=C1CCCCCC1 | - | - | - | - | - | -
COc1ccc(NC(=S)c2ccc3ccccc3n2)cc1 | - | 59.9 | . | 45.3 | . | -
COc1ccc(OC)c(/C=C/C(=O)OCC(=O)N2CCCCC2)c1 | - | . | - | . | - | -
O=C(NCC1CCCO1)c1cc(-c2ccccc2F)no1 (stereo unspecified) | - | 91 | . | 29 | . | -
COc1ccc(-c2cc(C(=O)Nc3cccnc3)c3ccccc3n2)cc1OC | - | - | - | - | - | -
CC(C)Oc1ccc(C(CCN)C2CCCCC2)cc1 (stereo unspecified) | - | - | ? | - | ? | ?
Oc1ccccc1C=Nc1ccccc1-c1nc2ccccc2[nH]1 | - | 75 | ? | 38 | ? | -
COc1ccc(Cl)cc1NC(=O)CSc1nnc(COc2ccccc2)n1C | - | - | - | - | - | ?
COc1ccc(C(=O)COC(=O)c2ccc3c(c2)NC(=O)CS3)c(OC)c1 | ? | . | - | . | ? | ?
O=C(CNS(=O)(=O)c1ccc2c(c1)OCCCO2)N1CCN(Cc2ccccc2)CC1 | - | . | . | . | . | -
CC(=O)OC(C)(C)C1Cc2cc3ccc(=O)oc3cc2O1 (stereo unspecified) | - | 45 | . | - | . | -
Cc1cc(C)n(CCN(C)C(=O)CCc2nnc(CCC3CCCCC3)o2)n1 | - | 91.0 | . | 37.6 | . | -
CCOC(=O)c1ccc(C(=O)OCC)c(NC(=S)Nc2ccc([N+](=O)[O-])cc2OC)c1 | - | 66.8 | - | 69.1 | - | ?
Cc1ccc(S(=O)(=O)N2CCC(C(=O)OCC(=O)NCCc3ccccc3)CC2)cc1C | - | . | - | . | - | -
Cc1ccc(CNC(=O)c2cc(=O)c3cc(C)c(C)cc3o2)cc1 | - | . | ? | . | - | .
Cc1cccc(C)c1Nc1c(-c2ccsc2)nc2ccccn12 | - | . | - | . | ? | .
Cc1ccc(C(=O)N/N=C/c2ccc(-c3cccc(C(F)(F)F)c3)o2)cn1 | 31.6µM | - | ? | - | ? | ?
COC(=O)COc1ccc(/C=N/NS(=O)(=O)c2ccccc2)cc1 | - | . | ? | - | - | -
Cc1c(C(=O)Nc2ccccc2)sc2nc(-c3ccccc3)cn12 | - | 61 | - | 39 | - | 8.9µM
